Compounds without any hit were thinned out: in the full panel of roughly 83,000, 20% have a hit.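 Compound tested at a single concentration for 48 hours in 96-well plates; a percent growth value below 10 was scored as active.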 Values without a mark were called inactive. The source made the active and inactive calls.

9 compounds from PubChem BioAssay (NCI) can be followed below.

Experiment in all cases: NCI-60 one-dose screen, 48 h (100 = growth as untreated, 0 = no growth, -100 = all killed)
One assay has as its system HCT-15 colon. Conditions: 10 µM unless noted.
For a further assay, the system named is HT29 colon. Conditions: 10 µM unless noted.
The test system of another assay is SNB-75 CNS. Conditions: 10 µM unless noted.
Another assay relates to SNB-19 CNS. The note with it: 10 µM unless noted.
Another assay relates to U251 CNS. Conditions: 10 µM unless noted.
In the next assay the test system is PC-3 prostate. Conditions: 10 µM unless noted.
The next assay deals with SK-MEL-5 melanoma. The note with it: 10 µM unless noted.
The next assay has as its system UACC-62 melanoma. The note with it: 10 µM unless noted.
Another assay relates to LOX IMVI melanoma. Conditions: 10 µM unless noted.
A further assay relates to SK-MEL-28 melanoma. The note with it: 10 µM unless noted.
A further assay deals with EKVX NSCLC. Conditions: 10 µM unless noted.
Another assay has as its system SN12C renal. Conditions: 10 µM unless noted.
For a further assay, the system named is UO-31 renal. The note with it: 10 µM unless noted.
In a further assay the test system is TK-10 renal. The note with it: 10 µM unless noted.
The subject of another assay is ACHN renal. The note with it: 10 µM unless noted.
A further assay concerns CAKI-1 renal. Conditions: 10 µM unless noted.
A further assay relates to A498 renal. Conditions: 10 µM unless noted.
The next assay relates to CCRF-CEM leukemia. Conditions: 10 µM unless noted.
A further assay has as its system SK-MEL-2 melanoma. Conditions: 10 µM.
The test system of another assay is MOLT-4 leukemia. The note with it: 10 µM unless noted.

Turning to `O=C(CNc1nnc(-c2ccc(Cl)cc2)o1)Nc1ccc(-c2nc3ccccc3s2)cc1`, the growth with HCT-15 colon is 89.6%; with HT29 colon, 95.7%; with SNB-75 CNS it was 85.8%; in the assay on SNB-19 CNS, 90.6%; with U251 CNS, 81.6%; with PC-3 prostate it was 88.6%. Also, the growth was 92.1% in the assay on SK-MEL-5 melanoma; 86.1% in the assay on UACC-62 melanoma; -43.1% (active) in the assay on LOX IMVI melanoma; 117% with SK-MEL-28 melanoma; 104% in the assay with EKVX NSCLC; 94.5% in the assay on SN12C renal. Moreover, the growth was 73.3% in the assay with UO-31 renal; 91.7% in the assay on TK-10 renal; 112% in the assay with ACHN renal; 100% in the assay on CAKI-1 renal; 82% in the assay with A498 renal; 53.3% in the assay with CCRF-CEM leukemia.
On to `Clc1ccc(Nc2nccc(Nc3ccc4[nH]ncc4c3)n2)cc1`, for which the growth was 40.5% with HCT-15 colon; 16.6% with HT29 colon; 67.6% with SNB-75 CNS; 78.1% with SNB-19 CNS; 58.8% in the assay with U251 CNS; 24.9% in the assay with PC-3 prostate. Moreover, the growth with SK-MEL-5 melanoma is 25.9%; with UACC-62 melanoma, 33.5%; with LOX IMVI melanoma it was 44.9%; in the assay with SK-MEL-28 melanoma it was 80%; with EKVX NSCLC it was 66.7%; in the assay on SN12C renal, 51.6%. For the same compound, the growth in the assay with UO-31 renal was 17.4%; with TK-10 renal, 61.6%; in the assay with ACHN renal it was 47.4%; in the assay with CAKI-1 renal, 52.3%; with A498 renal, 39.1%; with CCRF-CEM leukemia it was 5.15% (active).
As to `COc1ccc(-c2ccc3c(N4CCOC[C@@H]4C)nc(N4CCOC[C@@H]4C)nc3n2)cc1CO`, the growth in the assay with HCT-15 colon was 6.93% (active); in the assay on HT29 colon, 6.32% (active); in the assay on SNB-75 CNS, -44.9% (active); in the assay with SNB-19 CNS, 9.71% (active); in the assay on U251 CNS, 7.15% (active); in the assay on PC-3 prostate, 9.37% (active). In addition, the growth in the assay with SK-MEL-5 melanoma was -26.8% (active); in the assay with UACC-62 melanoma it was -32.3% (active); with LOX IMVI melanoma it was 1.2% (active); with SK-MEL-28 melanoma it was -17.1% (active); in the assay on EKVX NSCLC it was 7.48% (active); in the assay on SN12C renal it was 9.9% (active). The growth with UO-31 renal is -13% (active); in the assay on TK-10 renal it was -30.8% (active); with ACHN renal, 5.54% (active); in the assay with CAKI-1 renal, -14.6% (active); in the assay on A498 renal, -35.4% (active); in the assay with CCRF-CEM leukemia, 16.4%.
Regarding `O=c1[nH]ccc2c(S(=O)(=O)N3CCCNCC3)cccc12`, the growth in the assay on HCT-15 colon is 93.3%; in the assay with HT29 colon it was 82.2%; in the assay on SNB-75 CNS, 54.6%; with SNB-19 CNS, 97.4%; in the assay on U251 CNS, 101%; with PC-3 prostate, 86.9%. For the same compound, the growth with SK-MEL-5 melanoma is 109%; in the assay on UACC-62 melanoma, 70.1%; with LOX IMVI melanoma it was 90.6%; in the assay with SK-MEL-28 melanoma it was 67%; in the assay with EKVX NSCLC it was 65.4%; with SN12C renal, 69.2%. Moreover, the growth in the assay on UO-31 renal is 40.6%; in the assay on TK-10 renal, 26%; in the assay on ACHN renal, 41.7%; with CAKI-1 renal it was 55.5%; in the assay on A498 renal, 36.3%; in the assay with CCRF-CEM leukemia it was 89.1%.
`CCNC(=O)C#Cc1ccc2c(C(=Nc3ccc(CN(C)C)cc3)c3ccccc3)c(O)[nH]c2c1`: the growth in the assay with HCT-15 colon was 27.7%; in the assay on HT29 colon it was -40% (active); with SNB-75 CNS it was 3.23% (active); in the assay with SNB-19 CNS, 29.5%; in the assay with U251 CNS it was 22.4%; in the assay on PC-3 prostate, 44.4%. For the same compound, the growth with SK-MEL-5 melanoma was 17%; in the assay with UACC-62 melanoma, -32.5% (active); in the assay on LOX IMVI melanoma, -75.7% (active); with SK-MEL-28 melanoma it was -11.6% (active); in the assay with EKVX NSCLC, 49%; with SN12C renal, 36.5%. The growth is 8.22% (active) with UO-31 renal; 25.7% in the assay with TK-10 renal; 35.6% in the assay with ACHN renal; 32.7% with CAKI-1 renal; -40.3% (active) in the assay on A498 renal; 17.3% in the assay on CCRF-CEM leukemia.
`Clc1ccc(/C=C/c2cc(N3CCOCC3)c3cc(Cl)c(Cl)cc3n2)cc1`: the growth with HCT-15 colon was 97.4%; in the assay with HT29 colon, 93.1%; in the assay on SNB-75 CNS it was 69.7%; with SNB-19 CNS, 108%; with U251 CNS, 81.4%; in the assay with PC-3 prostate, 37.2%. Further, the growth is 93.9% in the assay with SK-MEL-5 melanoma; 98.6% in the assay on UACC-62 melanoma; 99.6% in the assay on LOX IMVI melanoma; 105% in the assay on SK-MEL-28 melanoma; 104% with SK-MEL-2 melanoma; 20.1% in the assay with SN12C renal. In addition, the growth with UO-31 renal is 12.5%; in the assay on TK-10 renal, 92.8%; in the assay on ACHN renal, 94.3%; with CAKI-1 renal, 78.6%; with A498 renal, 67.7%; in the assay on CCRF-CEM leukemia it was 4.25% (active). Moreover, in the assay with MOLT-4 leukemia, the growth is 1.45% (active).
Take `Cc1nc(-c2cn3c(n2)-c2ccc(-c4cnn(C(C)(C)C(N)=O)c4)cc2OCC3)n(C(C)C)n1`: the growth was 30.8% in the assay with HCT-15 colon; 10.5% in the assay on HT29 colon; -5.53% (active) in the assay on SNB-75 CNS; 30.8% in the assay with SNB-19 CNS; 23.5% with U251 CNS; 23.5% in the assay with PC-3 prostate. Moreover, the growth was 8.62% (active) in the assay with SK-MEL-5 melanoma; -22.6% (active) with UACC-62 melanoma; 11.6% with LOX IMVI melanoma; 9.16% (active) in the assay on SK-MEL-28 melanoma; 36.1% in the assay on EKVX NSCLC; 25.7% with SN12C renal. Moreover, the growth with UO-31 renal was 5.32% (active); in the assay on TK-10 renal, 8.61% (active); with ACHN renal it was 15.9%; in the assay with CAKI-1 renal, 21.1%; in the assay with A498 renal, -31.3% (active); in the assay on CCRF-CEM leukemia, 26.4%.
With `O=C1CSC(c2c(F)cccc2Cl)N1NC(=O)C(O)(c1ccccc1)c1ccccc1` (stereo not drawn), the growth in the assay with HCT-15 colon is 102%; in the assay with HT29 colon, 95.9%; with SNB-75 CNS, 82.9%; in the assay with SNB-19 CNS, 98.4%; in the assay on U251 CNS it was 95.7%; in the assay with PC-3 prostate, 95.5%. Also, the growth in the assay with SK-MEL-5 melanoma is 89.5%; with UACC-62 melanoma, 82.8%; in the assay with LOX IMVI melanoma, 94.2%; in the assay on SK-MEL-28 melanoma it was 107%; in the assay with SK-MEL-2 melanoma, 103%; in the assay on EKVX NSCLC, 95.2%. The growth is 93.8% with SN12C renal; 113% in the assay on TK-10 renal; 93.3% with CAKI-1 renal; 102% with A498 renal; 97% with CCRF-CEM leukemia; 74% with MOLT-4 leukemia.
In the case of `C=CC(=O)Nc1cc2c(Nc3ccc(F)c(Cl)c3)ncnc2cc1C#CC(C)(C)N1CCN(C)CC1`, the growth is -78% (active) with HCT-15 colon; -70.4% (active) in the assay on HT29 colon; -99.8% (active) in the assay with SNB-75 CNS; -98.9% (active) in the assay on SNB-19 CNS; -94.8% (active) in the assay on U251 CNS; -87.4% (active) in the assay with PC-3 prostate. Moreover, the growth was -98.4% (active) in the assay on SK-MEL-5 melanoma; -94.6% (active) in the assay on UACC-62 melanoma; -91.4% (active) in the assay with LOX IMVI melanoma; -96.9% (active) in the assay with SK-MEL-28 melanoma; -93% (active) in the assay with EKVX NSCLC; -87.7% (active) in the assay on SN12C renal. The growth is -99.8% (active) in the assay with UO-31 renal; -97.5% (active) in the assay on TK-10 renal; -100% (active) in the assay on ACHN renal; -99.8% (active) in the assay with CAKI-1 renal; -96.3% (active) in the assay on A498 renal; -11.5% (active) in the assay on CCRF-CEM leukemia.
